Assay [1] deals with HeLa. The assay can be described thus: Primary qHTS to identify gynecologic anti-cancer compounds using libraries of approved drugs and bioactive compounds (AID 1345084). Note: nearly all actives have a fitted effect of over 55% in size. The note with it: Gynecologic cancer cell panel viability, ATPlite luminescence, 48 h; series mostly up to 57.5 µM. The method, boiled down: (§1)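 Cytotoxicity screen measuring ATP content by luciferase luminescence. Each compound is applied at five concentrations for 48 h at 37 C with 5% CO2.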
On the technique in general: Quantitative high-throughput screening tests each substance at several concentrations.

Assay [2] deals with JEG-3. The assay is described as above. Conditions: Gynecologic cancer cell panel viability, ATPlite luminescence, 48 h; series mostly up to 57.5 µM. The method, boiled down: as §1
(In general: In ATP-based viability assays light output follows the ATP content of the culture.)

Assay [3] concerns Tov-21-G. The description is as above. The note with it: Gynecologic cancer cell panel viability, ATPlite luminescence, 48 h; series mostly up to 57.5 µM. The method, boiled down: as §1
Assay [4] deals with Tov112D. The description is as above. Conditions: Gynecologic cancer cell panel viability, ATPlite luminescence, 48 h; series mostly up to 57.5 µM. The method, boiled down: as §1
Assay [5] is described as follows: Drug repurposing screens with cells derived from glioblastoma tumor samples (AID 1345199). Note: nearly all actives have a fitted effect of over 40% in size. Conditions: GBM patient neurospheres viability, ATP luminescence, 48 h. The method, boiled down: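 Four patient lines of CD133+ GBM neurospheres were screened at several concentrations; hits were retested in those lines plus three slower-growing GBM lines, using 48-hour treatment and ATP-based viability.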

The test system of assay [6] is Es-2. Briefly: Primary qHTS to identify gynecologic anti-cancer compounds using libraries of approved drugs and bioactive compounds (AID 1345084). Note: nearly all actives have a fitted effect of over 55% in size. The note with it: Gynecologic cancer cell panel viability, ATPlite luminescence, 48 h; series mostly up to 57.5 µM. The method, boiled down: as §1
In assay [7] the test system is OV90. The description is as above. Conditions: Gynecologic cancer cell panel viability, ATPlite luminescence, 48 h; series mostly up to 57.5 µM. The method, boiled down: as §1
Assay [8] deals with PA-1. The description is as above. The note with it: Gynecologic cancer cell panel viability, ATPlite luminescence, 48 h; series mostly up to 57.5 µM. The method, boiled down: as §1
The subject of assay [9] is SKOV3. Described as above. Conditions: Gynecologic cancer cell panel viability, ATPlite luminescence, 48 h; series mostly up to 57.5 µM. The method, boiled down:
as §1

The subject of assay [10] is Hek293T. Described as above. Conditions: Gynecologic cancer cell panel viability, ATPlite luminescence, 48 h, control line for the selectivity index; series mostly up to 57.5 µM. The method, boiled down:
as §1

Setting [11] is: at 45.9 µM (top of the series), tumour line B.
Where [12] appears, read: at 45.9 µM (top of the series), tumour line D.
Where [13] appears, read: at 46 µM (top of the series), tumour line A.
[14] abbreviates: at 46.1 µM (top of the series), tumour line C.

Several values for one entry are separate records, joined by “and”; a condition that tells them apart may be missing. Identical values can stand only once. Records with an inconclusive call do not appear. Some compounds were tested as several samples or in several runs, with calls that do not always agree. Activity calls are given as the source filed them. Calls come from the whole dose curve; as a rule, active = well fitted curve in the direction sought with a large enough effect; inconclusive = small, poorly fitted or top-dose-only effect, or another doubt; inactive = no such curve, though single readings can be large; an effect the other way counts as inactive or inconclusive.
% is set by controls: 0 for no effect and ±100 for the full control effect; potency is the fitted concentration of half-maximal effect.

In the case of `COC(=O)C1=C(C)NC(C)=C(C(=O)OCCCN2CCC(c3ccccc3)(c3ccccc3)CC2)C1c1cccc([N+](=O)[O-])c1` (stereo not given), the Potency result in assay [1], in assay [2], in assay [3] and in assay [4] was “inactive” throughout.
`C[C@]12CCC(=O)C=C1CC[C@@H]1[C@H]2[C@@H](O)C[C@@]2(C)[C@H]1CC[C@]2(O)C(=O)CO`: the activity, negative = cell killing is -8.77% (inactive) in [5] (setting [11]), -14.8% (inactive) in [5] (setting [12]), -3.08% (inactive) in assay [5] (setting [13]) and 14.8% (inactive) in assay [5] (setting [14]).
Consider `CN(C)CCc1c[nH]c2ccc(Cn3cncn3)cc12`, for which the activity, negative = cell killing was -9.89% (inactive) in [5] (setting [11]), -20.8% (inactive) in assay [5] (setting [12]) and -16% (inactive) in assay [5] (setting [14]).
`CCCCc1ccc2nc(NC(=O)OC)[nH]c2c1`: the Potency in assay [6] was 562 nM (active); in [1], 398 nM (active); in assay [7], 1.58 µM (active); in [8], 0.282 µM (active); in [3] it was 0.631 µM (active); in assay [4], 0.251 µM (active).
Regarding `CC[C@]1(O)C[C@H]2CN(CCc3c([nH]c4ccccc34)[C@@](C(=O)OC)(c3cc4c(cc3OC)N(C=O)[C@H]3[C@@](O)(C(=O)OC)[C@H](OC(C)=O)[C@]5(CC)C=CCN6CC[C@]43[C@@H]65)C2)C1`, the Potency in assay [6] is 891 nM (active); in assay [1], 891 nM (active); in assay [7] it was 1.78 µM (active); in [8] it was 0.199 µM (active); in [4], 0.178 µM (active); in assay [5] (tumour line A), 0.02 µM (active). For the same compound, in assay [5] (setting [12]), the activity, negative = cell killing was -44.9% (inactive).
For the compound `C[C@H](Cn1cnc2c(N)ncnc21)OCP(=O)(O)O`, the activity, negative = cell killing in [5] (setting [11]) is -17.6% (inactive); in [5] (setting [12]), -7.53% (inactive); in assay [5] (setting [13]), -24.5% (inactive); in [5] (setting [14]), -20.5% (inactive).
As to `O=c1oc2cc(O)ccc2s1`, the activity, negative = cell killing in assay [5] (setting [11]) is -24% (inactive). In assay [5] (tumour line C), the Potency was 23.1 µM (active).
With `CC(C)Oc1ccc2c(=O)c(-c3ccccc3)coc2c1`, the Potency in assay [6] is 5010 nM (active); in [1], 28200 nM (active); in assay [7], 22.4 µM (active); in assay [8], 20 µM (active); in [3] it was 15.8 µM (active); in assay [4], 20 µM (active).
With `c1ccc2[nH]c(-c3cscn3)nc2c1`, the Potency result in [1], in assay [2], in [7], in assay [8], in assay [9] and in assay [3] was “inactive” each time. The Potency entry in assay [4] was “inactive”. In addition, the activity, negative = cell killing was -26.3% (inactive) in assay [5] (setting [11]) and 7.08% (inactive) in assay [5] (setting [14]).
As for `CN(C)c1ccc2nc3ccc(=[N+](C)C)cc-3sc2c1`, the Potency in assay [6] is 1780 nM (active); in assay [10] it was 14.1 µM (active); in assay [2], 2 µM (active); in assay [7] it was 12.6 µM (active); in [8] it was 0.891 µM (active); in assay [3] it was 10 µM (active). The Potency in assay [4] is 6.31 µM (active).
Turning to `OC(CN1CCN(c2cccc(Cl)c2)CC1)C(c1ccccc1)c1ccccc1` (stereo not given), the Potency result in assay [1], in assay [10], in [2], in assay [7], in assay [8] and in assay [9] was “inactive” each time. Besides, the Potency result in assay [3] and in [4] was “inactive” each time.
For the compound `CCCS(=O)c1ccc2nc(NC(=O)OC)[nH]c2c1` (stereo not given), the Potency result in [6], in [2] and in assay [7] was “inactive” throughout. The Potency in assay [8] was 14.1 µM (active); in assay [4], 8.91 µM (active).
As to `CC(C)C[C@H](NC(=O)[C@H](Cc1ccccc1)NC(=O)c1cnccn1)B(O)O`, the Potency was 316 nM (active) in assay [1]; 0.0447 µM (active) in [7]; 0.501 µM (active) in assay [9]; 2 µM (active) and 2.24 µM (active) in assay [4]. Further, the Potency entry in assay [2] was “inactive”.
On to `O=C1CCc2ccc(OCCCCN3CCN(c4cccc(Cl)c4Cl)CC3)cc2N1`, for which the Potency result in [1], in assay [2], in assay [7], in assay [9], in assay [3] and in [4] was “inactive” throughout. Also, the activity, negative = cell killing in [5] (setting [14]) is -16.8% (inactive). For the same compound, the Potency in assay [5] (tumour line A) is 3.98 µM (active); in assay [5] (tumour line B), 22.4 µM (active).
For `Cc1ccc(NC(=O)c2ccc(CN3CCN(C)CC3)cc2)cc1Nc1nccc(-c2cccnc2)n1`, the Potency result in [1] is “inactive”. Also, the Potency was 35.5 µM (active) in assay [7]; 25.1 µM (active) in assay [8]; 12.6 µM (active) in assay [5] (tumour line A); 20 µM (active) in assay [5] (tumour line B); 12.6 µM (active) in [5] (tumour line D). In addition, the activity, negative = cell killing in assay [5] (setting [14]) was 17.6% (inactive).
For the compound `C[Se]CCC(N)C(=O)O` (stereo not given), the activity, negative = cell killing in assay [5] (setting [11]) was -7.06% (inactive); in [5] (setting [12]), 3.7% (inactive); in [5] (setting [13]), -13.2% (inactive); in [5] (setting [14]), 5.25% (inactive).
Regarding `COC1=C(OC)C(=O)C(CCCCCCCCCCO)=C(C)C1=O`, the Potency entry in assay [1], in assay [7], in [9] and in [3] was “inactive” each time. Further, the activity, negative = cell killing in assay [5] (setting [11]) is -9.04% (inactive); in [5] (setting [14]), 1.43% (inactive).
Turning to `COc1cc(Nc2c(C#N)cnc3cc(OCCCN4CCN(C)CC4)c(OC)cc23)c(Cl)cc1Cl`, the Potency is 6.31 µM (active) and 14.1 µM (active) in [6]; 25.1 µM (active) and inactive in assay [1]; 11.2 µM (active) in [8]; 10 µM (active) in assay [9].
Consider `O=P(O)(O)C(O)(Cn1ccnc1)P(=O)(O)O`, for which the activity, negative = cell killing in assay [5] (setting [11]) was -3.43% (inactive); in assay [5] (setting [12]), -0.668% (inactive); in assay [5] (setting [13]) it was -16.2% (inactive); in [5] (setting [14]) it was -7.84% (inactive).
Regarding `Cc1ccc(Nc2nccc(N(C)c3ccc4c(C)n(C)nc4c3)n2)cc1S(N)(=O)=O`, the Potency result in [6], in assay [10], in assay [2], in assay [8] and in [4] was “inactive” each time. Further, the Potency in assay [9] is 14.1 µM (active); in assay [5] (tumour line A), 2.51 µM (active); in assay [5] (tumour line D) it was 7.08 µM (active). The activity, negative = cell killing in [5] (setting [11]) is -23.7% (inactive).
As for `Cc1ccc(C(=O)c2cc(O)c(O)c([N+](=O)[O-])c2)cc1`, the Potency result in [6], in [10], in assay [2], in assay [7], in [9] and in [3] was “inactive” each time. The Potency result in assay [4] was “inactive”. Moreover, the activity, negative = cell killing in [5] (setting [11]) was -17.5% (inactive).
Turning to `CC(C)[N+]1(C)[C@@H]2CC[C@H]1CC(OC(=O)C(CO)c1ccccc1)C2` (stereo not given in full), the activity, negative = cell killing in assay [5] (setting [11]) was -10.3% (inactive) and -8.73% (inactive); in assay [5] (setting [12]), -5.23% (inactive) and -7.38% (inactive); in assay [5] (setting [13]), -16.8% (inactive); in assay [5] (setting [14]), 14% (inactive) and -28.4% (inactive).

Source of the values: PubChem BioAssay (NCATS).
